Out of some 340,000 compounds screened, about 3,300 (0.97%) were called active. Not shown: some 9% with an inconclusive outcome. Calls follow the shape of the dose curve; as a rule, active = well fitted inhibition curve with a large enough effect; inconclusive = small, poorly fitted or top-dose-only effect, or effect the other way; inactive = flat fitted curve, though single readings scatter. The list shows a part of the results.
Experiment: qHTS Assay for Modulators of miRNAs and/or Inhibitors of miR-21; also: nearly all actives have a fitted effect of over 55% in size
Conditions: HeLa miR-21-FLuc reporter, luciferase luminescence, 48 h; actives lower the signal
Summary of the method: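 Luminescence from a firefly luciferase reporter carrying a miR-21 binding site downstream, stably expressed under a CMV promoter in HeLa cells that make miR-21 endogenously, reports miRNA modulation after 48 h compound exposure up to approximately 40uM final.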
Potency is read from the fitted curve at half-maximal effect.

Potency, active:
COc1ccccc1CN=C1Nc2ccccc2CS1 5.85 µM, CCOc1ccc(OCCn2nnc3ccccc3c2=O)cc1 5.21 µM, COC(=O)c1ccc(COn2nnc3ccccc32)cc1 1.31 µM, NC(=O)c1cnn(-c2cc(Oc3ccccc3)ncn2)c1N 2.07 µM, O=C(Nc1cccc(F)c1)c1ccc(-c2ccccc2Cl)o1 2.93 µM, Fc1ccc(-c2nc(-c3cnccn3)no2)c(Cl)c1 0.464 µM, Clc1ccccc1-c1nnc(COc2ccccc2)o1 5.85 µM, Fc1cccc(NCc2ccccc2-c2nnc(-c3ccccc3Cl)o2)c1 1.04 µM, N#Cc1nc(/C=C/c2ccccc2)oc1NCCCN1CCOCC1 10.4 µM, CCOc1ccc(/C=N/N(C)c2ccccc2)cc1OC 4.65 µM, CCc1ccc(C(=O)Nc2ccc3nc(C)ccc3c2)cc1 3.29 µM, O=[N+]([O-])c1ccccc1N/N=C1\CC2CC=CC12 (stereo not given) 16.5 µM, COc1ccc(-n2cc(CN(C)CCO)c(-c3cccc(F)c3)n2)cc1 0.414 µM, Cc1cc(C)nc(S/C=C/C(=O)c2ccccc2F)n1 11.7 µM, CCOC(=O)c1sc(=N)n(-c2ccc(OC)cc2)c1C 7.36 µM, O=c1cc(-c2ccccc2Cl)oc2cc(O)cc(O)c12 10.4 µM, O=C(Nc1cc2c(cc1Cl)OCCCO2)c1ccc(F)cc1 3.69 µM, Cn1ccc(NC(=O)Nc2ccc(Cl)cc2Cl)n1 3.69 µM, Cc1ccc(-n2ncc3c(NC4CCCCC4)ncnc32)cc1 0.521 µM, C/C(=C\C(=O)c1ccccc1)Nc1cccc(O)c1 4.65 µM, COc1ccc(C(=O)/C=C/Nc2cc(C)on2)cc1 2.93 µM, CCC(=O)Nc1ccc2c(c1)ncn2-c1ccc(OC)cc1 16.5 µM, COc1cccc(C(=O)/C=C/Nc2ccc(S(=O)(=O)Nc3ncccn3)cc2)c1 11.7 µM, Cc1ccc2oc(C(=O)NCCCN3CCOCC3)c(C)c2c1 2.93 µM, CC1(C)C=Cc2cc3ccc(=O)oc3cc2O1 13.1 µM, CC(=O)Nc1ccc2nc(-c3cccs3)[nH]c2c1 9.27 µM, Cc1ccccc1-c1nnc(SCC(=O)N(C)c2ccccc2)o1 16.5 µM, CCc1ccc(OCC(=O)O/N=C(\N)c2ccncc2)c(Br)c1 4.65 µM, CCOC(=O)C1CCCN(C(=O)CCc2nnc(-c3ccc(C(C)=O)s3)o2)C1 (stereo not given) 3.29 µM, O=C(c1ccc(COCC(F)(F)F)cc1)N1CCN(c2ccccn2)CC1 14.7 µM, O=C(/C=C\c1ccc(-c2cccc([N+](=O)[O-])c2)o1)N1CCOCC1 9.27 µM, CCOc1ccc(-c2cn3nc(CC(C)C)sc3n2)cc1 2.93 µM, CC1CC1c1ccc(/C=C(\C#N)C(=O)Nc2ccccc2Cl)o1 (stereo not given) 14.7 µM, CN(C)c1ccc(/C=C(/C#N)C(=O)NCc2ccccc2)o1 14.7 µM, O=c1c2ccccc2nc2sc3ccccc3n12 6.56 µM, O=C(CSc1ccccc1)N1CCc2ccccc21 3.29 µM, Cc1nc2cc(NC(=O)Nc3cccc4ccccc34)ccc2n1C 2.93 µM, N#Cc1c(NC(=O)C2CC2)sc2c1CCCCC2 8.26 µM, Cc1ccc(-c2nnc(NC(=O)c3ccco3)s2)cc1 1.47 µM, Cc1ccccc1OCC(=O)Nc1ccc2c(c1)OCCO2 6.56 µM, CCN(CC)S(=O)(=O)c1cc(C(=O)Oc2cccc(-c3cnc4ccccc4n3)c2)ccc1Br 1.85 µM, Cc1cc(C)n2c(Br)c(CSc3nc4ccccc4s3)nc2n1 4.14 µM, Cc1csc(NC(=S)NC(=O)c2ccccc2)n1 1.31 µM, Cc1c(N=Nc2ccc(N(C)C)cc2)c(=O)n(-c2ccccc2)n1C 5.21 µM, N#Cc1ccccc1NC(=O)c1cccc(COc2ccc(Cl)cc2Cl)c1 1.65 µM, Cc1ccc(/C=N/NC(=S)NC2CCCCC2)o1 5.21 µM, Cc1cc(N2CCOCC2)n2ncc(-c3ccccc3Cl)c2n1 1.65 µM, O=C(O)c1ccc(N/N=C/C=C/c2ccccc2[N+](=O)[O-])cc1 4.65 µM, O=C(Nc1ccccc1F)c1ccc2ncsc2c1 9.27 µM, O=C(/C=C/c1ccccc1[N+](=O)[O-])Nc1cccnc1 7.36 µM, CCN(CC)S(=O)(=O)c1ccc2oc(Nc3ccccc3)nc2c1 9.27 µM, O=C1c2ccccc2NC(c2ccccc2O)N1c1ccc(F)cc1 (stereo not given) 2.93 µM, Cn1c(=O)c(/C=C/c2ccccc2)nc2ccccc21 2.07 µM, CN(C(=O)c1cc(-c2ccc3c(c2)OCO3)on1)c1ccccc1 2.61 µM, CC(C)(C)C(=O)Nc1ccc(C(=O)OC2CCCCC2)cc1 0.927 µM, CC1CCN(C(=O)Cn2nnc(-c3cccs3)n2)CC1 7.36 µM, Cc1occc1C(=O)NN=C1C2CC3CC(C2)CC1C3 1.31 µM, COc1ccccc1-c1cc(C(=O)N2CCOCC2)no1 2.93 µM, CC(C)CSc1nnc2c3ccccc3n(C)c2n1 1.31 µM, C#Cc1cccc(NC(=O)c2ccc(Cl)cc2Cl)c1 1.17 µM, CNC(=O)c1ccc(NC(=O)/C=C/c2cccc(F)c2)cc1 10.4 µM, O=C(Nc1cc2c(cc1Cl)OCCO2)c1ccco1 6.56 µM, CS(=O)(=O)Nc1ccc(C2=NN(S(C)(=O)=O)C(c3ccc4c(c3)OCO4)C2)cc1 (stereo not given) 4.65 µM, Cc1nnc(SCc2ccccc2Cl)c2cc3occc3n12 11.7 µM, Cc1ccc(/C=N/NC(=O)c2ccoc2C)o1 16.5 µM, O=C(Nc1cccnc1Cl)c1cc(-c2cccc(O)c2)on1 18.5 µM, CCCn1c(C)cc(/C=C(\C#N)C(=O)OCC(=O)Nc2cc(OC)c(OC)c(OC)c2)c1C 16.5 µM, Cc1ccc(-c2nnc(CCC(=O)NCC3C4CC5CC(C4)CC3C5)o2)s1 (stereo not given) 14.7 µM, Fc1ccc(-c2nnc(Cc3ccc(Cl)cc3)o2)cc1 10.4 µM, CCOC(=O)CCSc1nc(C)c2cc(OC)ccc2n1 8.26 µM, COc1ccc(-c2nc(-c3ccncc3)no2)cc1OC 4.65 µM, COc1ccc(-c2cc3cc(OC)c(OC)cc3c(C)n2)cc1 7.36 µM, CN(C)c1ccc(/C=C(\C#N)c2nc3ccccc3c(=O)[nH]2)cc1 0.131 µM, O=[N+]([O-])c1cccnc1NCCc1c[nH]c2ccccc12 4.14 µM, CSc1ccc(/C=N/NC(=O)c2cccs2)cc1 1.31 µM, C/C(=N/NC(=O)c1ccoc1C)c1ccc(NC(=O)C2CCCC2)cc1 1.31 µM, CC(=O)Nc1nc(-c2ccc(Cl)cc2)ns1 1.85 µM, Cc1nc2ccc(NC(=O)c3cc(Cl)ccn3)cc2s1 0.369 µM, Cc1occc1C(=O)N/N=C/c1ccc(-c2ccccc2)cc1 0.147 µM, O=C(NC1CCCC1)c1cc(-c2ccccc2)on1 2.93 µM, O=[N+]([O-])c1ccc2nc(SCc3cn4ccccc4n3)[nH]c2c1 18.5 µM, CC(=O)Nc1ccc(/C=N/NC(=O)c2cccs2)cc1 5.85 µM, O=[N+]([O-])c1cccnc1NCCc1ccccc1 5.21 µM, CCOC(=O)c1c(C)nc(-c2ccccc2)nc1N 4.65 µM, Cc1cccc(-c2noc(-c3ccc(Cl)cc3[N+](=O)[O-])n2)c1 1.17 µM, Cc1nc2ccc(NC(=O)N(C)c3ccccc3)cc2s1 9.27 µM, Cn1c(SCc2ccc(C#N)cc2Cl)nc2ccccc21 4.65 µM, O=C(Nc1cccnc1Cl)c1cc(-c2ccccc2O)on1 2.61 µM, CS(=O)(=O)N1N=C(c2ccc(Br)cc2)CC1c1ccc2c(c1)OCO2 (stereo not given) 0.927 µM, Cc1cccc(/C=N\Nc2cn[nH]c(=O)c2Cl)c1 18.5 µM, COc1ccccc1NC(=O)COc1ccc(CO)cc1Cl 5.85 µM, COc1cccc(-c2cc(C(=O)NC3CCCCC3)no2)c1 2.07 µM, CCOc1ncccc1C(=O)Nc1ccc2nc(C)sc2c1 8.26 µM, CC1Cc2ccccc2N1C(=O)COc1ccc2c(c1)OCO2 (stereo not given) 11.7 µM, COc1ccc2cc(-c3ccccc3)ncc2c1 0.369 µM, Cc1ccccc1-n1c(C)cc(/C=N/Nc2ccc([N+](=O)[O-])cn2)c1C 3.69 µM, Cc1ccccc1Nc1nc(N)nc(COC(=O)c2ccccc2)n1 13.1 µM, O=[N+]([O-])c1ccc(Cc2nnc(-c3ccc(F)cc3)o2)cc1 0.826 µM, C=CCSc1nnc(-c2ccc([N+](=O)[O-])cc2)o1 6.56 µM, Cc1ccc(/C=N/N=C/c2ccc(C)s2)s1 0.927 µM, Cc1nc2ccc(C(=O)Nc3ccccc3Cl)cc2s1 3.69 µM, CCOC(=O)c1cc(C(=O)Nc2cccc(C)c2)nn1C 1.31 µM, O=C(COc1ccc2c(c1)OCO2)Nc1cccc(F)c1 8.26 µM, C/C(=N/NC(=O)c1ccccc1)c1ccc(NC(=O)C(F)(F)F)cc1 4.65 µM, O=C(Nc1ccc(SC(F)(F)F)cc1)c1ccccn1 0.369 µM
